PAX8 reporter = inhibitors of PAX8-driven TPO luciferase reporter, primary screen, RMG-I cells, single concentration | 360,000 tested, 1.2% active | SteadyGlo, 24 h | inhibition, % at 12.6 µM;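 active = mean replicate inhibition at least 60% with every replicate also reaching 60%; inconclusive = only one of the two criteria is met; inactive = mean below 60% and not all replicates reaching 60%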;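 also: luciferase light reporting Pax8 driven TPO promoter activity; plate controls were median of neutral control wells for no effect and mitoxantrone controls for full effect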
EWS-Fli inh = EWS/Fli-driven NR0B1 reporter inhibitors, primary screen, A673 cells, NR0B1 luciferase, luminescence, MLPCN library | 350,000 tested, 0.67% active | inhibition, % at 12.6 µM | viability-normalised;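 active = mean inhibition of at least 50% after viability correction, with every replicate also passing that limit; inconclusive = mean reaches 50% but only one of two replicates passes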;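 also: firefly luciferase signal divided by Alamar Blue viability fluorescence both relative to DMSO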
LGR2 antag = inhibitors of bursicon-induced LGR2 CRE-luciferase signal, primary screen, cell-based, HEK293, CRE-luciferase reporter, bursicon stimulation. Drosophila bursicon receptor LGR2 (rickets). bursicon-stimulated, 4 h. inhibition, % at 9.99 µM. 380,000 tested, 0.35% active;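 active = drop in luminescence signal, shown as inhibition above about 50% in the replicate tests, limit read from the data, passing the limit was not always enough; inconclusive = probably only some replicates passing the limit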;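 also: agonist challenge used bursicon conditioned medium at about half maximal strength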
Shn3 3UTR inh = reduction of Shn3 3'UTR firefly luciferase signal, primary screen, Schnurri-3 inhibitor project, cell-based, Clone20 osteoblasts, set 2. inhibition, % at 12.5 µM. Clone20 osteoblast Shn3 3'UTR firefly luciferase, 24 h. 360,000 tested, 0.52% active;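 active = mean inhibition of at least 75% with every replicate also reaching 75%; inconclusive = mean inhibition at least 75% but some replicate below; inactive = mean inhibition below 75%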;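 also: 0% = median of neutral control wells and 100% = pilot-screen positive control compound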
EBV LMP1 NFkB = EBV LMP1-driven NF-kappaB luciferase reporter inhibitors, primary screen, cell-based, luminescence, single point | LMP1-induced NF-kappaB luciferase reporter cells | inhibition, % at 12.5 µM | 350,000 tested, 0.69% active; in the data active = inhibition above about 41%; inconclusive = no clear call, values can overlap the other calls;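 also: 0% = neutral control wells and 100% = reference inhibitor control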
MITF TRPM1 inh = inhibitors of MITF-dependent TRPM1 promoter reporter, primary screen, cell-based, SK-MEL-5, single point, luciferase; SK-MEL-5 TRPM1 promoter luciferase, 24 h; inhibition, % at 12.5 µM; 330,000 tested, 0.83% active; AID 488899, 2010;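 active = mean inhibition across replicates of 60% or more, whatever share of single replicates reaches that level; inconclusive = some that reach 60%, reason not given; inactive = mean inhibition across replicates below 60%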
* = called active by the depositor; ? = inconclusive; nt = no result given; ! = not active in a repeat. The list is not random: actives were taken first. Their share in the collection is about 2.2%.

SMILES	PAX8 reporter	EWS-Fli inh	LGR2 antag	Shn3 3UTR inh	EBV LMP1 NFkB	MITF TRPM1 inh
COc1cc2cc(-c3ccc(OC)c(OC)c3C)nc(N)c2cc1OC	71*	52*	0	nt	nt	nt
CCOc1ccccc1NC(=O)Cn1c(=O)sc2ccccc21	12	6	5	12	64*	2
CNC(=O)C[C@@H]1CC[C@H]2[C@@H](COc3ccc(NC(=O)NC(C)C)cc3C(=O)N2C)O1	-16	5	11	nt	nt	nt
CC(C)CC#Cc1ccc([C@H]2[C@@H](CO)N3C(=O)CN(C(=O)NC4CCCC4)C[C@H]23)cc1	nt	6	-14	nt	nt	nt
CCOc1ccc(NC(=O)CCc2nnc3ccc(N4CCC5(CC4)OCCO5)nn23)cc1	-3	-3	-2	-29	48*	0
O=C(CSc1nc2c(c(=O)n1-c1ccc(Br)cc1)SCC2)NCc1ccco1	nt	-5	-4	92*	1	8
Cc1ccc2nc(NC(=O)c3ccccc3F)sc2c1	-34	43	40	-8	-29	15
O=C(Nc1ccc(N2CCN(Cc3ccccc3F)CC2)cc1)c1ccc([N+](=O)[O-])o1	nt	52*	13	64	-50	98*
C[C@@H]1CN([C@H](C)CO)C(=O)c2cccc(NC(=O)CCCCCC(=O)Nc3ccccc3N)c2O[C@@H]1CN(C)Cc1ccc(Oc2ccccc2)cc1	31	16	-31	nt	nt	nt
C[C@H]1COC2=C1C(=O)C(=O)c1c2ccc2c1CCCC2(C)C	nt	nt	nt	9	-20	84*
Cn1c(/C=C/c2ccc([N+](=O)[O-])o2)nc2ccccc2c1=O	nt	nt	nt	96*	88*	85*
CN(C(=O)OC(C)(C)C)c1ccc(-c2nc3ccccc3s2)cc1	92*	88*	99*	81	81*	94*
C[C@H]1CCCCO[C@H](CN(C)CC2CCCCC2)[C@@H](C)CN([C@@H](C)CO)C(=O)c2cc(NC(=O)Nc3cccc4ccccc34)ccc2O1	9	89*	9	nt	nt	nt
CCC(=O)N1CC2(C1)[C@H](c1ccccc1)[C@H](CO)N2Cc1cccc(Cl)c1	nt	-1	-10	nt	nt	nt
COc1cccc(-c2nc(NCc3ccccc3)c3ccccc3n2)c1O	10	21	-3	5	?	12
N#Cc1ccc(-c2ccc([C@@H]3[C@@H](CO)N4C(=O)CN(C(=O)Cc5ccccc5)C[C@H]34)cc2)cc1	5	6	-4	nt	nt	nt
N#C/C(=C\c1ccc(F)c(F)c1)C(=O)NC1CCCCC1	1	3	23	2	9	3
Cc1noc(C)c1S(=O)(=O)N(C)C[C@H]1OCCCC[C@H](C)Oc2ccc(NS(=O)(=O)c3ccc(Cl)cc3)cc2C(=O)N([C@H](C)CO)C[C@@H]1C	70*	4	2	nt	nt	nt
COC(=O)C1=C(C)N(Cc2cccc(C(F)(F)F)c2)C(=NCc2ccc(C(F)(F)F)cc2)NC1c1ccccc1 (stereo unspecified)	19	52*	15	nt	nt	nt
CCN(CC)CC(O)COCCC12CC3CC(CC(C3)C1)C2 (stereo unspecified)	nt	nt	1	24	2	-13
CN1CCN(C(=O)C[C@@H]2CC[C@H]3[C@@H](COC[C@@H](O)CN3CC3CC3)O2)CC1	-24	7	-14	nt	nt	nt
O=C(N/N=C/c1ccsc1)c1ccccn1	-125	-44	-43	-63	-13	-54
COc1ccc(CCNC(=O)COC(=O)c2cccs2)cc1	83*	-1	-4	2	-8	6
Cc1coc2c1C(=O)C(=O)c1c-2ccc2c1CCCC2(C)C	nt	-23	-8	-11	-4	93*
CCN(CC)S(=O)(=O)c1cc(NC(=O)CN2C(=O)NC(C)(c3ccccc3)C2=O)ccc1C (stereo unspecified)	14	12	-10	4	2	4
SMILES	PAX8 reporter	EWS-Fli inh	LGR2 antag	Shn3 3UTR inh	EBV LMP1 NFkB	MITF TRPM1 inh
COc1ccc(S(=O)(=O)N(C)C[C@@H]2OCCCC[C@H](C)Oc3ccc(NC(=O)Nc4ccc(C(F)(F)F)cc4)cc3C(=O)N([C@H](C)CO)C[C@H]2C)cc1	79*!	18	2	6	9	nt
CCc1ccc(NC(=O)CCc2nnc3ccc(N4CCC5(CC4)OCCO5)nn23)cc1	1	1	4	-7	5	5
C=CCN1C(=O)N/C(=C/c2ccc(N3CCOCC3)o2)C1=O	-8	30	3	nt	nt	nt
CCCC[C@@H](CNC)NC[C@H](Cc1ccc(O)cc1)NCCc1ccc(OCC)cc1	53	24	18	17	-15	96*
CCOc1ccc(NC2=CC(=O)C(=O)c3ccccc32)cc1	49	12	-20	12	0	102*
N=c1n(CC(=O)c2ccc([N+](=O)[O-])cc2)c2ccccc2n1Cc1ccccc1Cl	4	10	-19	6	-16	79*
COc1cccc(C#Cc2ccc([C@@H]3[C@H](C#N)N(C(=O)C4CCC4)[C@H]3CO)cc2)c1	25	-8	5	nt	nt	nt
Cc1noc(C)c1S(=O)(=O)Nc1ccc2c(c1)CC(=O)N([C@@H](C)CO)C[C@@H](C)[C@H](CN(C)Cc1ccc(Cl)c(Cl)c1)O2	88*	17	23	nt	nt	nt
Cc1ccc(-c2cc(N)n3nc(-c4ccc(C)cc4)cc3n2)cc1	nt	nt	nt	-1	52*	-12
COc1ccc(N=Nc2ccc3ccccc3c2)c(O)c1	-74	33	60*	-3	-39	-13
CNC(=O)C[C@H]1CC[C@H]2[C@@H](COc3ccc(NC(=O)C(C)C)cc3C(=O)N2C)O1	-13	-3	0	nt	nt	nt
O=C(c1cccc(F)c1)N1CC(=O)N2[C@H](C1)[C@H](c1ccc(/C=C/c3ccccc3)cc1)[C@@H]2CO	63*	17	7	nt	nt	nt
CCS(=O)(=O)Nc1ccc2c(c1)C(=O)N(C)C[C@@H](OC)[C@@H](C)CN(Cc1ccccn1)[C@@H](C)CO2	nt	-4	17	nt	nt	nt
Cc1cnc(NC(=O)c2ccc3c(c2)OCCO3)s1	99*	77*	96*	79	79*	82*
COc1cccc(CNC(=O)C[C@H]2C=C[C@@H](NC(C)=O)[C@@H](CO)O2)c1	1	8	-3	nt	nt	nt
C/C(=N/NC(=O)c1ccc(C(C)(C)C)cc1)c1ccccn1	14	-14	-53	81	47*	22
O=C(Nc1ccc(N2CCN(C(=O)c3ccccc3)CC2)cc1)c1ccc2c(c1)OCCO2	-23	-6	-45	40	12	13
